# From PubChem BioAssay (EPA / NIEHS)
# Where “and” joins values, the source holds several entries; their conditions need not be identical. Equal values may be shown once. Results filed as inconclusive are left out. Calls of active or inactive are those of the source. Rule for the calls: active = hit-call score of the fitted dose curve at least 0.9, where 1 is the maximum; inconclusive = response in the unintended direction; inactive = score below 0.9.
# Tests used:
# [1] = biological target: rat Thyrotropin Releasing Hormone Receptor (TRH), Trhr (gene 25570) (UniProt Q01717); assay: NVS_GPCR_rTRH: NovaScreen (NVS) G Protein-Coupled Receptor Assay for rat Thyrotropin Releasing Hormone Receptor (TRH) (AID 2283329);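 note: hit means lower bound tracer signal versus DMSO baseline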
# Chain of rat Thyrotropin Releasing Hormone Receptor (TRH), Trhr (gene 25570) (Q01717 whole entry, looked up): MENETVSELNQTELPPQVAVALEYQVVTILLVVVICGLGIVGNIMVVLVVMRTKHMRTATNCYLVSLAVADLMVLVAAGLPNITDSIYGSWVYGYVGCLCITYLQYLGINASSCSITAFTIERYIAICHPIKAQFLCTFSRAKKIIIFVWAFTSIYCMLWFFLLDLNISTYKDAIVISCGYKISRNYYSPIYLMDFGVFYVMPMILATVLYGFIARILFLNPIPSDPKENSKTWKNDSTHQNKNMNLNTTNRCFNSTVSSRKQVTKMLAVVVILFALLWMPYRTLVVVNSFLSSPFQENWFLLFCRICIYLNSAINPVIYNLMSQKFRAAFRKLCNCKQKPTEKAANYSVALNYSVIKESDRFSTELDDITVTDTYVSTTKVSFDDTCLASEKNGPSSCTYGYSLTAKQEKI
# Summary of the method: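 Test compounds are screened at 25 uM in duplicate against radioligand binding in rat forebrain membranes, with active pairs followed up over a concentration range. Detection uses filter-based radiodetection after a 4 h exposure.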
# [2] = biological target: Sodium channel protein type 1 subunit alpha (Rattus norvegicus) (UniProt P04774); assay: NVS_IC_rNaCh_site2: NovaScreen (NVS) Ion Channel Assay for rat Sodium Channel, Site 2 (NaCh) (AID 2283322);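 note: hit means loss of radioligand binding signal relative to DMSO so AC50 marks displacement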
# Summary of the method: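 Membranes: rat forebrain. Format: competitive radioligand displacement, filter separation, scintillation readout, 1 h exposure. Primary screen in duplicate at 25 uM; actives retested in concentration series.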
# [3] = biological target: rat Somatostatin Receptor (SST), Sstr1 (gene 25033) (UniProt P28646); assay: NVS_GPCR_rSST: NovaScreen (NVS) G Protein-Coupled Receptor Assay for rat Somatostatin Receptor (SST) (AID 2283314)
# Chain of rat Somatostatin Receptor (SST), Sstr1 (gene 25033) (P28646 whole entry, looked up): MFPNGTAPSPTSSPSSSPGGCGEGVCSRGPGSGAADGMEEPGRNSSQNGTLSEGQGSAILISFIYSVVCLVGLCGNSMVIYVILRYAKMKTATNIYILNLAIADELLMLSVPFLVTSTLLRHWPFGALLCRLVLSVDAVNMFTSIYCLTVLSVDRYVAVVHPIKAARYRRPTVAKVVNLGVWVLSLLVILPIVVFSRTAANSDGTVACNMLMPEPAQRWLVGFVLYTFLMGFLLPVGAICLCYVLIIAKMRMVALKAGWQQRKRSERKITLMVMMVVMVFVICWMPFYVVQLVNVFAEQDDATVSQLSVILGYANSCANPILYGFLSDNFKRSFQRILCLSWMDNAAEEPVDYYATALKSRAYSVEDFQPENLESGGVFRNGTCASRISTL
# Summary of the method: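 Rat forebrain membranes; radioligand displacement read by filter-based scintillation counting 1 h after dosing. Primary screen in duplicate at 25 uM. Actives (e.g., 30% inhibition) were rerun as concentration-response to 50 uM max and fitted against DMSO.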
# NCBI gene 257648 = assay: NVS_IC_rCaChN: NovaScreen (NVS) Ion Channel Assay for Calcium Channel, Type N (CaChN) (AID 2283317)
# [4] = NVS_IC_rCaDHPRCh_L: NovaScreen (NVS) Ion Channel Assay for rat Calcium Channel, Type L, Dihydropyridine Site (CaDHPRCh_L) (AID 2283320)
# Summary of the method: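 Radioligand binding to dihydropyridine site on rat cortical membranes, filter-based scintillation counting, 1 h after dosing. Screened in duplicate at 25 uM; actives rerun in concentration-response up to 50 uM. Loss of signal versus DMSO baseline.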
# [5] = biological target: human Serotonin, 5-Hydroxytryptamine Receptor 3 (5HT3), HTR3A (gene 3359) (UniProt P46098); assay: NVS_LGIC_h5HT3: NovaScreen (NVS) Ligand-Gated Ion Channel Assay for human Serotonin, 5-Hydroxytryptamine Receptor 3 (5HT3) (AID 2283325)
# Chain of human Serotonin, 5-Hydroxytryptamine Receptor 3 (5HT3), HTR3A (gene 3359) (P46098 whole entry, looked up): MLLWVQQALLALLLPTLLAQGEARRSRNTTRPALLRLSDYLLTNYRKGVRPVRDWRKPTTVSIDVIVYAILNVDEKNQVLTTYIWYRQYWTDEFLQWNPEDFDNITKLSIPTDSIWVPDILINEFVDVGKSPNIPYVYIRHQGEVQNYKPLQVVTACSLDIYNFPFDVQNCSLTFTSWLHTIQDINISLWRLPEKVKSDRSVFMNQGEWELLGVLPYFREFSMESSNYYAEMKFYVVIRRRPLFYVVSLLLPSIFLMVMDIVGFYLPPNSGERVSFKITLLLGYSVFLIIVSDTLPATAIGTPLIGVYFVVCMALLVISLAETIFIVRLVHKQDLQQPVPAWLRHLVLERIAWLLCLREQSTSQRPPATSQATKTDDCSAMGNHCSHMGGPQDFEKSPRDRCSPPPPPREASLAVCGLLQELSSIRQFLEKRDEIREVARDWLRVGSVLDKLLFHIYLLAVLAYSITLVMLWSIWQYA
# Summary of the method: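 Radioligand displacement binding to human 5-HT3 from HEK293 membranes, read by filter-based scintillation counting after 1 h. Screen at 25 uM in duplicate; chemicals passing threshold were retested in concentration-response up to 50 uM.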
# [6] = biological target: rat Oxytocin Receptor (OXT), Oxtr (gene 25342) (UniProt P70536); assay: NVS_GPCR_rOXT: NovaScreen (NVS) G Protein-Coupled Receptor Assay for rat Oxytocin Receptor (OXT) (AID 2283330)
# Chain of rat Oxytocin Receptor (OXT), Oxtr (gene 25342) (P70536 whole entry, looked up): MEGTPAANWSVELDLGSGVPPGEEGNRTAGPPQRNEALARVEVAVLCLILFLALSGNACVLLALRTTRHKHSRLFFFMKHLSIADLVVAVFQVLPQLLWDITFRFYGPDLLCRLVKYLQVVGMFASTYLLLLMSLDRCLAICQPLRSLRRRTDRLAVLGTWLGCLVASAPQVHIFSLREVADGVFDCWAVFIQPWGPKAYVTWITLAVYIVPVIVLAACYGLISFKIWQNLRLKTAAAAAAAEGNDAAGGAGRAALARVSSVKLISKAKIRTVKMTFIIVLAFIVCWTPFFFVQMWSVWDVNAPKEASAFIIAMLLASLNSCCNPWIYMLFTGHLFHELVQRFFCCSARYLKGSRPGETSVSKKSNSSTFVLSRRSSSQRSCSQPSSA
# Summary of the method: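 Radioligand displacement on rat uterine membranes, 1 h incubation, filter-based scintillation counting. Chemicals were screened in duplicate at 25 uM, and those passing threshold were retested in concentration-response up to 50 uM. Loss of binding was fitted versus DMSO.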
# [7] = biological target: human Peripheral-type Benzodiazepine Receptor (PBR), TSPO (gene 706) (UniProt P30536); assay: NVS_MP_hPBR: NovaScreen (NVS) Membrane Protein Assay for human Peripheral-type Benzodiazepine Receptor (PBR) (AID 2283331);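 note: hits reduce radioligand binding relative to DMSO baseline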
# Chain of human Peripheral-type Benzodiazepine Receptor (PBR), TSPO (gene 706) (P30536 whole entry, looked up): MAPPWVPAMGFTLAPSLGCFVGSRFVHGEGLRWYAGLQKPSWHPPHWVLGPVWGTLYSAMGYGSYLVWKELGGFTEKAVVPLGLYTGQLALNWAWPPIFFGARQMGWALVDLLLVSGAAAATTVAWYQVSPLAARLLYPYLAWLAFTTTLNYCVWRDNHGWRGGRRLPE
# Summary of the method: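 Human colonic cell membranes were incubated with test chemical for 1 hour; radioligand binding was measured by filter-based scintillation counting. Primary screen ran in duplicate at 25 uM, with actives followed in concentration series; loss of signal versus DMSO baseline.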
# [8] = biological target: bovine Gamma-Aminobutyric Acid Type A Receptor BDZ, alpha 1 site (GABARa1), GABRA1 (gene 780973) (UniProt P08219); assay: NVS_LGIC_bGABARa1: NovaScreen (NVS) Ligand-Gated Ion Channel Assay for bovine Gamma-Aminobutyric Acid Type A Receptor BDZ, alpha 1 site (GABARa1) (AID 2283321)
# Chain of bovine Gamma-Aminobutyric Acid Type A Receptor BDZ, alpha 1 site (GABARa1), GABRA1 (gene 780973) (P08219 whole entry, looked up): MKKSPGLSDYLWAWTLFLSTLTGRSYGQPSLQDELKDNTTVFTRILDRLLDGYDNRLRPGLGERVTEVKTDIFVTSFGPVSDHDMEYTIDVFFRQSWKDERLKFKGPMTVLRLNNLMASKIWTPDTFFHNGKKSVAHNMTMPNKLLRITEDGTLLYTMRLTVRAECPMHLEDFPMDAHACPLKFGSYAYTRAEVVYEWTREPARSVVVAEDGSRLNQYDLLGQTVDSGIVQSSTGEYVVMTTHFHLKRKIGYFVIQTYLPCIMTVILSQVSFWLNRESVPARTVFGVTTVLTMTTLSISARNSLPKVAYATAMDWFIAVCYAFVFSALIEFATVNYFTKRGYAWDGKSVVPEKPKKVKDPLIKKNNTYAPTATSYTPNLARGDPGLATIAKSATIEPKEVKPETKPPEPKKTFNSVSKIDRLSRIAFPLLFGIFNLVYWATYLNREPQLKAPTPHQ
# Summary of the method: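 Radioligand competition binding on bovine cortical membranes, 0.75 h, filter-based scintillation counting. Primary single concentration 25 uM in duplicate; actives rerun in concentration-response to 50 uM max. Loss of signal fitted versus DMSO.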
# [9] = biological target: bovine Gamma-Aminobutyric Acid Type A Receptor BDZ, alpha 5 site (GABARa5), GABRA5 (gene 523515) (UniProt Q08E50); assay: NVS_LGIC_bGABARa5: NovaScreen (NVS) Ligand-Gated Ion Channel Assay for bovine Gamma-Aminobutyric Acid Type A Receptor BDZ, alpha 5 site (GABARa5) (AID 2283323)
# Chain of bovine Gamma-Aminobutyric Acid Type A Receptor BDZ, alpha 5 site (GABARa5), GABRA5 (gene 523515) (Q08E50 whole entry, looked up): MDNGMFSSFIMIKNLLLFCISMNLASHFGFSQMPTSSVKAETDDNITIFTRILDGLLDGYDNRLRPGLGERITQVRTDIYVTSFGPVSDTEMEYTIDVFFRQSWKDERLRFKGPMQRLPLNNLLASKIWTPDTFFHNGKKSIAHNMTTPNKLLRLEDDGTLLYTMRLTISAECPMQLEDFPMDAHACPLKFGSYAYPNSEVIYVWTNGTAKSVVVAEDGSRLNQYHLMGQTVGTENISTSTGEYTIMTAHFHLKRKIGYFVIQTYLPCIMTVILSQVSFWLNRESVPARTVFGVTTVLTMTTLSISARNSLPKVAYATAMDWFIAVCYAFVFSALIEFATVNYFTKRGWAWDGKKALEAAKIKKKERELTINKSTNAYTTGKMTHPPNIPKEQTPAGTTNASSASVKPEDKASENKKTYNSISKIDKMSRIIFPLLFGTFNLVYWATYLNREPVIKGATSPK
# Summary of the method: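 Radioligand competitive displacement binding on bovine hippocampal membranes, read 1 hr after dosing by filter-based scintillation counting. Primary screen at 25 uM in duplicate; actives (e.g. ≥30% inhibition) then run in concentration-response up to 50 uM.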
# [10] = biological target: Voltage-dependent N-type calcium channel subunit alpha-1B (Rattus norvegicus) (UniProt Q02294); assay: NVS_IC_rCaChN: NovaScreen (NVS) Ion Channel Assay for rat Calcium Channel, Type N (CaChN) (AID 2283317)
# [11] = biological target: human Neonicotinoid receptor (NNR), CHRNA2 (gene 1135) (UniProt Q15822); assay: NVS_LGIC_hNNR_NBungSens: NovaScreen (NVS) Ligand-Gated Ion Channel Assay for human Neonicotinoid receptor (NNR) (AID 2283313)
# Summary of the method: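 Radioligand displacement on human neuroblastoma membranes, 2 h, filter-based scintillation counting. Primary screen in duplicate at 25 uM; chemicals passing threshold (e.g. 30% inhibition) run singleton concentration-response to 50 uM; loss of binding fitted versus DMSO.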
# [12] = biological target: rat Neonicotinoid receptor (NNR), Chrna7 (gene 25302) (UniProt Q05941); assay: NVS_LGIC_rNNR_BungSens: NovaScreen (NVS) Ligand-Gated Ion Channel Assay for rat Neonicotinoid receptor (NNR) (AID 2283315)
# Chain of rat Neonicotinoid receptor (NNR), Chrna7 (gene 25302) (Q05941 whole entry, looked up): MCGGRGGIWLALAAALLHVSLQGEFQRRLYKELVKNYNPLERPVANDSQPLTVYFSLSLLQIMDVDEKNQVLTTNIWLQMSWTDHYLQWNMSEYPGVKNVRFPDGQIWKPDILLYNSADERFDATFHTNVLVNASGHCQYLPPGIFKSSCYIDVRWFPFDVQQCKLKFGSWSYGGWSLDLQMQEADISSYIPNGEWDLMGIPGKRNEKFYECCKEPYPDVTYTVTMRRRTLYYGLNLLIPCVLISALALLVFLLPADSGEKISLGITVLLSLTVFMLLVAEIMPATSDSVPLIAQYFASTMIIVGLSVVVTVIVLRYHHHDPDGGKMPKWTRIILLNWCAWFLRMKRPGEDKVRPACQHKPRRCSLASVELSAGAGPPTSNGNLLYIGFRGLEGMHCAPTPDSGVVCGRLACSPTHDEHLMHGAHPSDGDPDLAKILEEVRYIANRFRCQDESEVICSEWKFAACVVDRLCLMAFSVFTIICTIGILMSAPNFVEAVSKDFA
# Summary of the method: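 Radioligand displacement binding on rat cortical membranes, 2.5 h incubation, filtration and scintillation counting. Loss of specific binding fitted relative to DMSO.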
# [13] = biological target: rat Opioid Receptor, Non-selective Binding, Oprm1 (gene 25601) (UniProt P33535); assay: NVS_GPCR_rOpiate_NonSelective: NovaScreen (NVS) G Protein-Coupled Receptor Assay for rat Opioid Receptor, Non-selective Binding (AID 2283318)
# Chain of rat Opioid Receptor, Non-selective Binding, Oprm1 (gene 25601) (P33535 whole entry, looked up): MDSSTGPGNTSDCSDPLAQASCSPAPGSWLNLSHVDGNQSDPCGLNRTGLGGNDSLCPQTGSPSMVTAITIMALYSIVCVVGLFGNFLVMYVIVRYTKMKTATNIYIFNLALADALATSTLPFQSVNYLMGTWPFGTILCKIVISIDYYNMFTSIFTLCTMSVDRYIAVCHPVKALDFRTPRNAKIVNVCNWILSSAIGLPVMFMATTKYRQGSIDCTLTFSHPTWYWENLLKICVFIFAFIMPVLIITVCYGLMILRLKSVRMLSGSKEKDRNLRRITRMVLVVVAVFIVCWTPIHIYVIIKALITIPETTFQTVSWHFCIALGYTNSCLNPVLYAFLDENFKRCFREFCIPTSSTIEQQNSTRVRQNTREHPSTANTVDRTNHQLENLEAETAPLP
# Summary of the method: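 Rat forebrain membranes, cell-free radioligand binding with filter-based scintillation counting, read 1.5 h after dosing. Primary screen in duplicate at 25 uM; actives retested in concentration series. Loss of signal versus DMSO baseline scored.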
# [14] = biological target: rat Glutamate, AMPA Site (AMPA), Gria1 (gene 50592) (UniProt P19490); assay: NVS_LGIC_rAMPA: NovaScreen (NVS) Ligand-Gated Ion Channel Assay for rat Glutamate, AMPA Site (AMPA) (AID 2283324)
# Chain of rat Glutamate, AMPA Site (AMPA), Gria1 (gene 50592) (P19490 whole entry, looked up): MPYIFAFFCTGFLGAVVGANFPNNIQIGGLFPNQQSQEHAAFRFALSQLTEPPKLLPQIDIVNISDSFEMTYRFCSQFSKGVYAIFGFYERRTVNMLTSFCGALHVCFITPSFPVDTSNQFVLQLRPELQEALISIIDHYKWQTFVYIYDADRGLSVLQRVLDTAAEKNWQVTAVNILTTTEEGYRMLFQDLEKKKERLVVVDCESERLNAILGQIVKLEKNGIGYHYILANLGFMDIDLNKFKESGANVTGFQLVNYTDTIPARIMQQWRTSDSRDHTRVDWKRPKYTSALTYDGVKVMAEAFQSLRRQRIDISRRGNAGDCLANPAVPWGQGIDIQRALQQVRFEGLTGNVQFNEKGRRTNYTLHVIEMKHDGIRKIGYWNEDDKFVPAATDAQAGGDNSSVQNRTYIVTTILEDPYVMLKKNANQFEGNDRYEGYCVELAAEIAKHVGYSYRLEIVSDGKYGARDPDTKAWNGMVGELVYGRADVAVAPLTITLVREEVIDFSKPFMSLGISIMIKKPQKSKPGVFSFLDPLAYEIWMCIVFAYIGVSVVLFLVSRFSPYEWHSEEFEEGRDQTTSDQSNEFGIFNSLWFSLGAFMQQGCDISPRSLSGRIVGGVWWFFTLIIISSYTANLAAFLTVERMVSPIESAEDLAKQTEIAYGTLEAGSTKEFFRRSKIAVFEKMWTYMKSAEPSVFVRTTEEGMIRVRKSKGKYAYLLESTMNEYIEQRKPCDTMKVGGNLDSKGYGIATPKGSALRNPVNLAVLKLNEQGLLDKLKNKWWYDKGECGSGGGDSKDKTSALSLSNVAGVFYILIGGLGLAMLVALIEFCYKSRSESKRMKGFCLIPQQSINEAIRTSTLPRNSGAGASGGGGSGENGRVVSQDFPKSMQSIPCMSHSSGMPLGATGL
# Summary of the method: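 Rat forebrain membranes; radioligand binding read 1 h after dosing by filtration and scintillation counting. Duplicate single-point screen at 25 uM, then concentration-response to 50 uM for threshold hits (e.g. 30% inhibition); loss of signal vs DMSO.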
# NCBI gene 24521 = assay: NVS_IC_rKATPCh: NovaScreen (NVS) Ion Channel Assay for rat Potassium Channel, ATP-Sensitive (KATPCh) (AID 2283319)
# Summary of the method: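 Rat cortical membranes; radioligand binding at ATP-sensitive K channel site, filter-based scintillation counting 2 h after dosing. Single-point duplicate screen at 25 uM, hits rerun in concentration-response up to 50 uM; loss of signal versus DMSO.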
# [15] = biological target: rat Glutamate, NMDA Agonist Site (GluNMDA), Grin1 (gene 24408) (UniProt P35439); assay: NVS_LGIC_rGluNMDA_Agonist: NovaScreen (NVS) Ligand-Gated Ion Channel Assay for rat Glutamate, NMDA Agonist Site (GluNMDA) (AID 2283327)
# Summary of the method: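 Rat forebrain membranes, radioligand binding in the agonist-site protocol; 1 h after dosing; filter-based scintillation counting. Single-concentration duplicate screen at 25 uM, then concentration-response up to 50 uM for actives; gain-of-signal vs DMSO.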
# [16] = biological target: rat Gamma-Aminobutyric Acid Type A Receptor, Non-Selective (GABAR-NonSelective), Gabra1 (gene 29705) (UniProt P62813); assay: NVS_LGIC_rGABAR_NonSelective: NovaScreen (NVS) Ligand-Gated Ion Channel Assay for rat Gamma-Aminobutyric Acid Type A Receptor, Non-Selective (GABAR-NonSelective) (AID 2283326)
# Summary of the method: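 Radioligand displacement on rat whole-brain extract, 1 h, filter scintillation readout; signal loss fitted versus DMSO. Primary screen in duplicate at 25 uM; hits (e.g. ≥30% inhibition) retested in concentration-response up to 50 uM.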
# [17] = biological target: rat Vasopressin 1 Receptor (V1), Avpr1a (gene 25107) (UniProt P30560); assay: NVS_GPCR_rV1: NovaScreen (NVS) G Protein-Coupled Receptor Assay for rat Vasopressin 1 Receptor (V1) (AID 2283316)
# Summary of the method: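 Radioligand binding on rat liver membranes, 1.5 h incubation, filter-based scintillation counting. Single 25 uM screen in duplicate; chemicals meeting threshold (e.g. 30% inhibition) run in concentration-response up to 50 uM.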
# [18] = biological target: human Constitutive Androstane Receptor (CAR), NR1I3 (gene 9970) (UniProt Q14994); assay: NVS_NR_hCAR_Agonist: NovaScreen (NVS) Nuclear Receptor Binding Assay for human Constitutive Androstane Receptor Agonism (CAR) (AID 2283328)
# Chain of human Constitutive Androstane Receptor (CAR), NR1I3 (gene 9970) (Q14994 whole entry, looked up): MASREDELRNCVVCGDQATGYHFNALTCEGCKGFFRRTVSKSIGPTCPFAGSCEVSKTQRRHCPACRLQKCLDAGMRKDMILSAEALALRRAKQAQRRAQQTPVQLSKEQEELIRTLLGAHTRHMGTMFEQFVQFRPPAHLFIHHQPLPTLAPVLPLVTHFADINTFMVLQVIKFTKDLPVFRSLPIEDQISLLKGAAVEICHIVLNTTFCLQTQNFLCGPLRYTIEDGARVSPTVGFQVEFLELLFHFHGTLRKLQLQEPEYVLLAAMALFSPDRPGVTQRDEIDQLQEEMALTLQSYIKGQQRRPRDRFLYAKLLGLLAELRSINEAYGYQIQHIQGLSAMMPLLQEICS
# Summary of the method: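 Cell-free TR-FRET binding readout with extracted human CAR protein, read 1 h after dosing. Gain of signal fitted against DMSO baseline. Single-concentration duplicates at 25 uM, then concentration-response up to 50 uM for actives.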
structure (smiles),measurement,setting,value
CCNc1nc(NC(C)C)nc(SC)n1,outcome,[1],inactive
C[C@]12CCC(=O)C=C1CC[C@@H]1[C@@H]2CC[C@@]2(C)[C@H]1CC[C@]2(C)O,AC50,[2],3.26 µM (active)
same,outcome,[1],inactive
CCCCCCCCCC[N+](C)(C)CCCCCCCCCC,outcome,[3],inactive
same,AC50,NCBI gene 257648,41.7 µM (active)
same,AC50,[4],10.2 µM (active)
same,AC50,[2],1.03 µM (active)
same,outcome,[5],inactive
same,AC50,[6],18.6 µM (active)
same,AC50,[7],21.5 µM (active)
CO/C=C(/C(=O)OC)c1ccccc1COc1cccc(C(F)(F)F)n1,AC50,[7],4.21 µM (active)
O=C(NC(=O)c1cc(F)c(F)cc1Cl)Nc1cc(F)ccc1N1CCC(C(=O)O)CC1,outcome,[6],inactive
CC(C)(c1ccccc1)c1ccc(O)cc1,AC50,[4],25 µM (active)
same,AC50,[2],31.4 µM (active)
same,outcome,[7],inactive
Cc1cc2c3c(c1)C(c1ccccc1)=N[C@@H](NC(=O)c1ccncc1)C(=O)N3CC2,AC50,[8],25 µM (active)
same,AC50,[9],1.43 µM (active)
CCCCCCCCCc1ccc(O)cc1,outcome,[10],inactive
same,outcome,[5],inactive
same,outcome,[1],inactive
Cc1ccc(O)c(C)c1,outcome,[7],inactive
O=C(N[C@H]1CN2CCC1CC2)c1cc2ccoc2cn1,AC50,[11],17.7 µM (active)
same,AC50,[12],0.0114 µM (active)
same,outcome,[10],inactive
same,AC50,[2],11.7 µM (active)
same,AC50,[5],1.35 µM (active)
CC1=C2C[C@H]3[C@@H](CC=C4C[C@@H](O)CC[C@@]43C)[C@@H]2CC[C@]12O[C@@H]1C[C@H](C)CN[C@H]1[C@H]2C,outcome,[13],inactive
same,AC50,[2],0.171 µM (active)
Sc1ccccc1,outcome,[1],inactive
Cc1cccc(C)c1N,outcome,[14],inactive
COc1ccc(O)c(C(C)(C)C)c1,AC50,[2],38.2 µM (active)
Cc1cc(O)ccc1Cl,outcome,NCBI gene 24521,inactive
same,AC50,[7],2.64 µM (active)
CCSC(=O)N(CC)C1CCCCC1,outcome,[15],inactive
same,outcome,[7],inactive
CCC(C)(c1ccc(O)cc1)c1ccc(O)cc1,AC50,[13],15.6 µM (active)
same,AC50,[2],13.7 µM (active)
same,AC50,[15],16.4 µM (active)
same,AC50,[7],9.64 µM (active) and 2.96 µM (active) and 14.1 µM (active)
ClC1=C(Cl)[C@]2(Cl)[C@@H]3[C@H]4C[C@H]([C@@H]5O[C@H]45)[C@@H]3[C@@]1(Cl)C2(Cl)Cl,AC50,[3],9.78 µM (active)
same,outcome,[10],inactive
ClC1=C(Cl)[C@]2(Cl)[C@@H]3[C@@H]4C[C@@H]([C@H]5O[C@@H]45)[C@@H]3[C@@]1(Cl)C2(Cl)Cl,AC50,[3],10.6 µM (active)
Clc1ccc(C(c2ccccc2Cl)C(Cl)(Cl)Cl)cc1 (configuration not stated),outcome,[10],inactive
same,outcome,[14],inactive
Oc1ccc(C(c2ccc(O)cc2)(C(F)(F)F)C(F)(F)F)cc1,AC50,[2],5.87 µM (active)
same,AC50,[15],19.5 µM (active)
same,AC50,[6],13.6 µM (active)
C[C@]12CCC(=O)C=C1CC[C@@H]1[C@@H]2CC[C@]2(C)C(=O)CC[C@@H]12,AC50,[3],17.6 µM (active)
same,outcome,[13],inactive
same,AC50,[2],25 µM (active)
CCOP(=S)(OCC)SCSC(C)(C)C,outcome,[12],inactive
Cc1ccccc1CO[C@@H]1C[C@@]2(C(C)C)CC[C@]1(C)O2,AC50,[7],8.27 µM (active)
CCCCCCOC(=O)c1ccccc1C(=O)OCCCCCC,outcome,[16],inactive
CCC(C)(CC)c1cc(NC(=O)c2c(OC)cccc2OC)on1,AC50,[17],2.57 µM (active)
same,outcome,[4],inactive
same,outcome,[9],inactive
same,outcome,[7],inactive
O=C(O)C(F)(F)C(F)(F)C(F)(F)C(F)(F)C(F)(F)F,outcome,[5],inactive
same,outcome,[18],inactive
CN(C)CCO,AC50,[4],25 µM (active)
Clc1ccc(Cl)cc1,outcome,[5],inactive
same,outcome,[6],inactive
OCC(O)CO,outcome,[1],inactive
CCC(=O)O[C@H]1CC[C@H]2[C@@H]3CCC4=CC(=O)CC[C@]4(C)[C@H]3CC[C@]12C,outcome,[10],inactive
CC(c1ccc(O)cc1)(c1ccc(O)cc1)c1ccc(O)cc1,outcome,[8],inactive
same,outcome,[14],inactive
same,outcome,[15],inactive
